Values without a mark were called inactive. Activity calls are given as the source filed them. Calls come from the whole dose curve; as a rule, active = well fitted inhibition curve with a large enough effect; inconclusive = small, poorly fitted or top-dose-only effect; inactive = flat fitted curve, though single readings scatter. *1 amine or outer side, *2 acyl side, *3 side chain or, on linkers, in order; H or OH if unused. Where a SMILES comes first, the peptide text is derived from it. [ ]: non-standard residue; d: D form. ξ: configuration not given here. Ala(indol-2-yl) = N[C@@H](Cc1cc2ccccc2[nH]1)C(=O)O; X7 = O=C([C@@H](CC(O)CCl)O[*:1])[*:2]; aIle = CC[C@@H](C)[C@H](N)C(=O)O; ξLac(3-iPr) = CC(C)CC(O)C(=O)O; NMeV = CN[CH](C(=O)O)C(C)C; NMeA = CN[CH](C)C(=O)O; Aib = CC(C)(N)C(=O)O; βAla = NCCC(=O)O
System: Nanoluciferase (engineered Oplophorus gracilirostris luciferase)
Assay: Primary Nanoluciferase (NLuc) qHTS assay for identification of artifact compounds. (AID 1845222)
Settings: NLuc-conditioned medium, Nano-Glo luminescence, 5 min; series mostly up to 54.1 µM; activity, negative = inhibition: at the top concentration
Source text: PI: Alexander Tropsha Ph.D.
UNC Eshelman School of Pharmacy
University of North Carolina, Chapel Hill, North Carolina
Hits from high-throughput screening (HTS) of chemical libraries are often false positives due to their interference with the assay detection technology. In response to this problem, we generated the largest publicly available library of chemical liabilities and developed a free webtool to predict HTS artifacts, both of which are described herein. More specifically, we generated, curated, and integrated HTS datasets for thiol reactivity, redox activity, and luciferase (firefly and nano) activity. Using these curated datasets, we developed and validated several Quantitative Structure-Interference Relationship (QSIR) models to predict nuisance behavior. […] These models were employed for virtual profiling of the National Center for Advancing Translational Science's (NCATS) in-house library, and 256 compounds for each assay were selected for the experimental validation of nuisance behavior. The BA for these external predictions ranged from 58 to 78% for compounds within the applicability domains of the models. […] The models developed in this study, along with aggregation models previously developed by our group (SCAM Detective) were implemented in "Liability Predictor," an online tool which may be used as part of chemical library design or for triaging HTS hits. Both the models and the curated datasets are publicly available at https://liability.mml.unc.edu/.
SEQUENCE No. (e.g., 1, 2, 3, etc.); […] (e.g., Cells, Incubation, Reagent, etc.); VALUE; DESCRIPTION.
1; Reagent; 2 uL; Nanoluciferase media.
2; Compounds and control; 16 nL; Kalypsis pin tool (Wako USA) equipped with a 1536-well pin head.
4; Reagent; 2 uL; Luciferase enzyme.
6; Detection; Luminescence, ViewLux microplate reader.
NOTES (numbers refer to Sequence numbers above)
1. Medium was collected from the culture flasks of NLuc-expressing S16 cells (80% confluent) prior to cell plating, filtered through a 0.22um filter, and frozen at -20C prior to use. Media was diluted (1:55) and 2 uL was dispensed into all wells of a 1536-well assay plate (solid-bottom white plate; Greiner Bio One, Monroe, NC).
2. A Wako Pin-tool (Wako Automation, Richmond, VA) was used to transfer 16 nL of compounds (consisting of 7-plates in qHTS format, final concentration range 18.3 nM to 114 uM) or control Cilnidipine (final concentration range 623 nM to 80 uM).
3. 15 min. incubation at room temperature protected from light.
4. 2 uL of NLuc substrate (1:100 in Nano-Glo luciferase buffer; Nano-Glo luminescence assay, Promega, Madison, WI) was dispensed for a final assay volume of 4 uL.
5. Plates were centrifuged (121xg, 15 seconds) and incubated for 5 minutes.
6. Samples were read for luminescence on a ViewLux CCD imager (PerkinElmer). Data were normalized to no-enzyme (0% activity) and no-inhibitor (DMSO; 100%) controls and the resulting percent inhibition data were fitted to a 4-parameter Hill equation using NCATS in-house software.
Potency is the fitted concentration of half-maximal effect.

Point of comparison: `CC(C)[C@H]1OC(=O)[C@H](Cc2ccccc2)N(C)C(=O)[C@@H](C(C)C)OC(=O)[C@H](Cc2ccccc2)N(C)C(=O)[C@@H](C(C)C)OC(=O)[C@H](Cc2ccccc2)N(C)C1=O`, “activity, negative = inhibition” value -2.57% [at 25.7 µM]. Against it:
- CC[C@@H](C)[C@@H]1NC(=O)[C@@H]2CCCN2C(=O)[C@@H](CC(O)CCl)OC(=O)CCNC(=O)[C@H](C)N(C)C(=O)[C@H](C(C)C)N(C)C1=O (stereo not given in full) (cyclo([NMeA][βAla][X7]P[aIle][NMeV])) — higher, 1.5% [at 25.7 µM]
- CC(=O)OC[C@]12[C@H](OC(C)=O)C(=O)[C@@H]3[C@@H](O)[C@@]14O[C@@]3(C)COC(=O)c1cccnc1[C@@H](C)[C@H](C)C(=O)O[C@@H]([C@H](OC(C)=O)[C@@H]2OC(C)=O)[C@]4(C)O — higher, 4.45% [at 25.7 µM]
- C[C@@H]1[C@H](O)[C@@H](C)/C=C/C=C/CC/C=C/C=C/C=C/C=C/[C@H](O[C@H]2O[C@@H](C)[C@H](O)[C@@H](N)[C@H]2O)C[C@@H]2O[C@](O)(C[C@@H](O)[C@H](O)CC[C@@H](O)C[C@@H](O)C[C@@H](O)CC(=O)O[C@H]1C)C[C@H](O)[C@H]2C(=O)O — higher, 1.01% [at 25.7 µM]
- CC[C@@H](C)[C@H]1C(=O)O[C@H](C(C)C)C(=O)N(C)[C@@H](C(C)C)C(=O)O[C@H](C(C)C)C(=O)N(C)[C@@H](C(C)C)C(=O)O[C@H](C(C)C)C(=O)N1C — higher, 3.79% [at 25.7 µM]
- CC1=CC2/C=C(\C)CCC(O)C(O)/C=C/C(=O)C23C(=O)NC(CC(C)C)C3C1C (stereo not given) — higher, 2.19% [at 25.7 µM]
- CC(=O)OC[C@]12C[C@H](OC(=O)CC(C)C)C(C)=C[C@H]1O[C@@H]1[C@H](O)[C@@H](OC(C)=O)[C@@]2(C)[C@@]12CO2 — higher, 2.25% [at 25.7 µM]
- CCC(C)C1NC(=O)C2CCCN2C(=O)C(CC(C)C)OC(=O)CCNC(=O)C(C)N(C)C(=O)C(C(C)C)N(C)C1=O (stereo not given) (cyclo([ξLac(3-iPr)]PI[NMeV][NMeA][βAla]); configuration not given here) — higher, 4.47% [at 25.7 µM]

Point of comparison: `CCC1(O)CCC2C3CCC4=CC(=O)CCC4C3CCC21CC` (stereo not given), “activity, negative = inhibition” value 3.82%. Against it:
- CCC(C)/C=C(C)/C=C/C1=CC2=C(Cl)C(=O)C(C)(OC(C)=O)C(=O)C2=CO1 (stereo not given) — lower, -12.9%
- CC12CCC3C(C1)c1c(cc(O)c(C(=O)c4ccccc4)c1OC3(C)C)O2 (stereo not given) — lower, 1.87%
- Cc1sc2c(c1C)C(c1ccc(Cl)cc1)=NC(CC(=O)Nc1ccc(O)cc1)c1nnc(C)n1-2 (stereo not given) — lower, -0.179%
- C=C(CO)C(=O)O[C@H]1CC(=C)[C@@H]2C[C@H](O)C(=C)[C@@H]2[C@H]2OC(=O)C(=C)[C@@H]21 — lower, -0.342%
- Fc1cc(F)c2c(c1)C1C=CCC1C(c1cccnc1)N2 (stereo not given) — lower, 0.158%
- CC(O)(c1ccccc1)C(Cc1ccc(Cl)cc1)n1cncn1 (stereo not given) — lower, -11.2%
- COc1cc(O)c2c(c1)/C=C/C[C@@H](O)[C@@H](O)C(=O)CCC[C@H](C)OC2=O — lower, -2.32%
- C[C@@H](CN1CCC(n2c(=O)[nH]c3cc(Br)ccc32)CC1)NC(=O)[C@@H]1C[C@H]1c1ccccc1 — lower, 2.71%
- CN1CCc2cc3c(cc2C1C1OC(=O)c2c1ccc1c2OCO1)OCO3 (stereo not given) — higher, 4.62%
- C=C1[C@@H](C)C2[C@H](Cc3ccccc3)NC(=O)[C@@]23C(/C=C/C[C@H](C)C[C@@](C)(O)/C=C/[C@@H]3OC(C)=O)[C@@H]1O (stereo not given in full) — lower, 0.257%
- COc1cc2c(cc1O)C1(C)CCC(O)C(C)(C)C1CC2=O (stereo not given) — lower, -1.43%
- CC[C@H](O)[C@@H](C)[C@H]1O[C@@H]1C[C@H](C)/C=C/C=C(\C)[C@H]1OC(=O)C[C@H](O)CC[C@@](C)(O)[C@@H](OC(C)=O)/C=C/[C@@H]1C — lower, -6.19%
- CC(C)OC(=O)c1ccnc2cc(C(OCCN3CCCCC3)c3ccccc3Cl)sc12 (stereo not given) — lower, -4.42%
- CC[C@H]1C2CC3[C@@H]4N(C)c5ccccc5[C@]45C[C@@H]([C@H]2[C@H]5O)N3[C@@H]1O — lower, -1.5%
- CN1CCN(c2nc3ccccc3nc2Cl)CC1 — lower, 2.26%
- COc1ccc2c3c([nH]c2c1)C(C=C(C)C)N1C(=O)C2CCCN2C(=O)C1C3 (stereo not given) — lower, 1.73%
- COc1ccc2c(c1)c(CCN(C)C)cn2S(=O)(=O)c1ccccc1 — lower, 1.28%
- C=C[C@H]1CN2CCC1C[C@H]2[C@H](O)c1ccnc2ccccc12 (stereo not given in full) — lower, 0.3%
- C=C(C)[C@@H]1[C@H]2OC(=O)[C@H]1[C@]1(O)C[C@H]3O[C@]34C(=O)O[C@H]2[C@]14C — higher, 4.64%
- C=CC(C)(C)c1[nH]c2c(CC=C(C)C)cc(CC=C(C)C)cc2c1C[C@@H]1NC(=O)[C@H](C)NC1=O — lower, 3.09%
- CN1C(=O)[C@@H](Cc2c[nH]c3ccccc23)N=C(c2ccccc2F)c2ccccc21 — lower, -14.9%
- O=C(C[C@@H]1NCCC[C@H]1O)Cn1cnc2ccccc2c1=O — lower, 0.375%
- Cc1cccc(NC(=O)c2ccc(C(F)(F)F)cc2C(=O)O)n1 — lower, -5.54%
- C[C@]12CC[C@H](O)C[C@@]1(O)CC[C@@H]1[C@@H]2CC[C@]2(C)[C@@H](c3ccc(=O)oc3)CC[C@]12O — lower, -5.47%
- CCC1CC2CN3CCc4c([nH]c5ccccc45)C(C(=O)OC)(C2)C13 (stereo not given) — lower, 1.25%

Point of comparison: `CC(C)(NC(=O)[C@@H](N)Cc1ccc(O)cc1)C(=O)N[C@@H](Cc1cc2ccccc2[nH]1)C(=O)N[C@@H](Cc1ccccc1)C(=O)O` (H-Y[Aib][Ala(indol-2-yl)]F-OH), activity, negative = inhibition 2.82% [at 11.6 µM]. Against it:
- Nc1ncnc2c1ncn2[C@@H]1O[C@@H]2COP(O)(=S)O[C@H]2[C@H]1O (stereo not given in full) — lower, 0.0656% [at 11.6 µM]
- CC[C@@H]1/C=C/C=C/C[C@H](C)C(O)[C@](C)(O)C(=O)[C@H](C)C(O)[C@H](C)C(=O)[C@H](C)[C@@H](O)[C@H](C)/C=C/C(=O)O[C@H]2[C@@H](C)[C@@H](CC1)O[C@]1(O[C@H](C[C@H](C)O)[C@H](C)CC1=O)[C@@H]2C (stereo not given in full) — lower, -0.681% [at 11.6 µM]
- CO[C@@H]1C[C@H](O[C@H]2CC[C@@]3(C)C(CCC4C3CC[C@]3(C)[C@@H](C5=CC(=O)OC5)[C@@H](OC(C)=O)CC43O)C2)O[C@H](C)[C@@H]1O[C@H]1O[C@H](CO[C@@H]2O[C@H](CO)[C@@H](O)[C@H](O)[C@H]2O)[C@@H](O)[C@H](O)[C@H]1O (stereo not given in full) — lower, 1.29% [at 11.6 µM]
- CO[C@@H]1[C@@H](O)[C@@H](O[C@H]2CC[C@]3(C=O)C4CC[C@]5(C)[C@@H](C6=CC(=O)OC6)CC[C@]5(O)[C@@H]4CC[C@H]3C2)O[C@@H](C)[C@H]1O[C@@H]1O[C@H](CO[C@@H]2O[C@H](CO)[C@@H](O)[C@H](O)[C@H]2O)[C@@H](O)[C@H](O)[C@H]1O (stereo not given in full) — lower, 1.53% [at 11.6 µM]

For `N#Cc1ccccc1-c1cc(-c2ccccn2)cn(-c2ccccc2)c1=O`, the Potency was 10.7 µM (active).
